This note sets out measurements from PubChem BioAssay (NCI).

The structures appear in SMILES notation. About 79,000 compounds went through this panel and 15% of them were active in at least one assay; those are over-represented in the sample as a whole. Values without a mark were called inactive. Cut-off read from the data, not from the text of the source: active = growth inhibition above about 70%; inactive = the rest.

This test can be described thus: NCI Yeast Anticancer Drug Screen. Data for the mec2-1 strain (AID 157). The following applies: S. cerevisiae mec2-1 strain, at 50.0 µM, stronger effect = higher value. As to the method:
Growth inhibition of yeast strains with defined genetic alterations is measured as a screen for potential anti-cancer activity. Selected strains with alterations in DNA damage repair or cell cycle control were exposed to compounds and growth inhibition was measured relative to vehicle treated controls. The strain used in this assay is mec2-1
`C(=C\C(Sc1ccccc1)c1ccccc1)/NNC1=NC(c2ccccc2)C(c2ccccc2)=NN1` (stereo not given): the growth inhibition was -8.6%.

Take `O=S(=O)(/C=C/c1ccc(F)cc1)Cc1ccccc1`: the growth inhibition was -15.6%. Then `CC(=O)Nc1ccc(S(=O)(=O)N/N=c2/sc3ccccc3n2C)cc1`, with -12.4%. Consider `CCCCCC/C(C)=N/O`, for which the growth inhibition is 3.75%. `CCN(/N=C1\CC2C=CCN(C2)C(=O)Cc2c1[nH]c1ccccc21)S(=O)(=O)c1ccc(C)cc1` (stereo not given): the growth inhibition is 12.1%. With `CC(=O)Nc1cc2[nH]c(=O)c3cc(Cl)ccc3c2cc1[N+](=O)[O-]`, the growth inhibition is 36.1%. Take `CCCCCCCCCCCCCCCCCCCCCCBr`: the growth inhibition was 4.8%. For `NC(=S)NNC(=O)c1cccs1` the value was -10.2%. In the case of `CCCCCCCCCCCCCCCc1nnc(SC)s1`, the growth inhibition is -39%. For `Cc1c(Cl)c(=O)oc2cc(OCC(O)COC(C)C)ccc12` (stereo not given) the value was -30.9%. Turning to `COc1ccc2cc(CC(=O)c3ccccc3)ccc2c1`, the growth inhibition is -6.95%.

As to `COc1cc(OC)c2c3c(OC)cc(OC)c4c(=O)c(O)c(C[C@@H](C)O)c(c5c(C[C@@H](C)O)c(O)c(=O)c1c25)c43`, the growth inhibition is 46.4%. For `COC(=O)C(N)CSc1ccc([N+](=O)[O-])cc1[N+](=O)[O-]` (stereo not given) the value was 39.5%. For `C=C1C(=O)O[C@H]2[C@H]1CC(=O)/C(C)=C\CC[C@@]1(C)O[C@@H]21`, the growth inhibition was 59.4%.

With `COc1ccc2c(c1)C(Cc1ccc(Oc3cc(CC4c5cc(OC)ccc5CC[N+]4(C)C)ccc3OC)cc1)[N+](C)(C)CC2` (stereo not given), the growth inhibition is 2.75%. As for `CC(=Nc1cccc(C(F)(F)F)c1)c1c(O)cc(C)oc1=O`, the growth inhibition is 14.8%.

In the case of `COc1ccc(C(=O)CC(C#N)c2ccc(OC)cc2)cc1` (stereo not given), the growth inhibition is 3.25%. On to `CCOC(=O)CCCl`, for which the growth inhibition is 15.6%.

Regarding `CCCCCCCCCCCCCCCC(=O)N(CCCC)CCCC`, the growth inhibition is 5.7%.

As for `CC(C)C1=CC(=O)C(C)(C2=NC(C)(C)CO2)c2ccccc21` (stereo not given), the growth inhibition was -9.35%. Turning to `O=C(CC(=O)c1ccccc1)Nc1ccc(-c2nc3ccccc3c(=O)[nH]2)cc1`, the growth inhibition was 10.5%. For `CC(=O)C(C)CCOC1(C)OCCC1C` (stereo not given) the value was 5.25%; for `C=C1COC(/C=C(\C)CC/C=C(\C)CCl)C1` (stereo not given), -20.2%. Then `C=C(C)CN(CC(=C)C)c1nc(N)nc(N)n1`, with -2.95%; and `Clc1ccccc1C1Nc2ccccc2S1` (stereo not given), with 17.6%; and `Cc1cccc(C)c1NC(=O)/C(Cc1nc2ccc([N+](=O)[O-])cc2[nH]c1=O)=N\NC(N)=O`, with 50.6%. On to `O=C(C[n+]1ccccc1Br)c1ccc(I)cc1`, for which the growth inhibition was 2%. On to `CCC(CCC(C)C1CCC2C3CC=C4CC(OC(=O)Nc5ccccc5)CCC4(C)C3CCC12C)C(C)C` (stereo not given), for which the growth inhibition was -28.1%. With `COc1cc2cc(C)c(C)cc2cc1OC`, the growth inhibition is 13.7%.

`COC(=O)C(C)NC(=O)C(C)NC(=O)c1cc(OC)c(OC)c(OC)c1` (stereo not given): the growth inhibition was 17.8%. As for `Cc1cc(C)c(F)c(C)c1N`, the growth inhibition is 17.6%. For `CCCCC(C(=O)O)C(=O)O` the value was -13.4%; for `CCCCOC(=O)c1ccccc1`, 13.7%. Then `OCCCSc1ccccc1SCCCO`, with -2.45%; and `CC(=O)NC(C=O)OCC=O` (stereo not given), with 17.9%.

`COc1ccccc1NC(=O)CC(=O)n1nc(C)c(N=Nc2ccccc2C(=O)O)c1C`: the growth inhibition is -25.3%. Then `CC1CSC(C)(C)C(=O)N1` (stereo not given), with 14.8%; and `CCOC(=O)C1CC(C)CC1=O` (stereo not given), with -2.6%; and `CC(NNC(=S)N1CCCC1)c1cccc[n+]1[O-]` (stereo not given), with -2.85%.

For the molecule `CN(C)CC1CCc2c(n(C)c3ccccc23)C1=O` (stereo not given), the growth inhibition was -2.85%.
